Laboratory results published in PubChem BioAssay AID1851 (National Center for Advancing Translational Sciences (NCATS), 2009).
Values joined by “and” are separate entries in the source; they are usually repeats but may differ in a detail not shown here. Identical values can stand only once. The whole screen tested about 16,000 compounds, of which about 5,100 (32%) were called active. About 25% were inconclusive and are not listed. This is one part of the list. Values without a mark were called inactive. The call rests on the fitted dose curve; in most records, active means well fitted curve in the direction sought with a large enough effect; inconclusive means small, poorly fitted or top-dose-only effect, or effect the other way; inactive means no such curve, though single readings can be large or run the other way.

These molecules were tested against Cytochrome P450 3A4 (Homo sapiens) (UniProt P08684) (assay: Cytochrome panel assay with activity outcomes). Conditions: recombinant CYP, pro-luciferin dealkylation, luminescence, p450-cyp3a4; series mostly up to 57.1 µM.
Chain of Cytochrome P450 3A4 (Homo sapiens) (P08684 whole entry, looked up): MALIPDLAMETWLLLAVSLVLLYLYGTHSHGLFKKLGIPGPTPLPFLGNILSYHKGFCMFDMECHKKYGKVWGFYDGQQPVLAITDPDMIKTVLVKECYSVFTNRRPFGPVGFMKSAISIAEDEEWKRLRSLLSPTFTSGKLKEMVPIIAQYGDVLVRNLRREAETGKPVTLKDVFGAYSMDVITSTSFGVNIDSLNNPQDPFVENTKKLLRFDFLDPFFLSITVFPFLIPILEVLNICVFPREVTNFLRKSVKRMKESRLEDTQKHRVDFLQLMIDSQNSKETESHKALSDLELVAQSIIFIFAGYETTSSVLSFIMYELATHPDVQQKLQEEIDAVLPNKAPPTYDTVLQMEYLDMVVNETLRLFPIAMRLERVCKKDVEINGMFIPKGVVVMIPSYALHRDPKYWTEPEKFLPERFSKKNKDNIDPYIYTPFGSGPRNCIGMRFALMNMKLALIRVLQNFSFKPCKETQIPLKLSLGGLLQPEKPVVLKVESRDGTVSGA
On the % scale 0 is the no-effect control and ±100 the full control effect.

Compound | AC50 | activity, negative = inhibition
CC(C)(C)NC[C@H](O)COc1cccc2c1CCCC2=O | inactive | –
CCCCCn1c(SCc2ccncc2)nc2cc(C(=O)NCc3ccco3)ccc2c1=O | 0.794 µM (active) | –
C[C@H]1NC(=O)NC1=O | inactive | –
CC(Oc1ccccc1)c1ccnn1S(=O)(=O)c1ccccc1 (stereo unspecified) | – | -13.1% [at 11.4 µM]
Cc1ccc(-c2ccc(CCC(=O)O)n2CC2CCCO2)cc1 (stereo unspecified) | – | 18.1% [at 2.29 µM]
CCCc1nc(SCC(=O)NNC(=O)C2CCCCC2)c2ccccc2n1 | 3.55 µM (active) | –
O=[N+]([O-])c1ccc2ncccc2c1CCc1c([N+](=O)[O-])ccc2ncccc12 | – | -12.1% [at 11.4 µM]
O=C(NNC(=O)c1cc(-c2ccc(Cl)c(Cl)c2)nc2ccccc12)Nc1ccccc1 | – | -6.22% [at 2.29 µM]
CN1CCN(c2ncnc3ccc(-c4ccccc4C#N)cc23)CC1 | 15.8 µM (active) | –
Cc1ccc(CNC(=O)C2CC(c3ccccc3[N+](=O)[O-])=NO2)cc1 (stereo unspecified) | – | -29.5% [at 2.29 µM]
CC(C)OC(=O)/C(=C\C=C\c1ccccc1)NC(=O)c1ccccc1 | inactive | –
O=C(O)c1nnsc1COCc1ccccc1 | – | -0.287% [at 11.4 µM]
Cc1cc(Cl)ccc1OC(C)C(=O)Nc1ccc(S(=O)(=O)Nc2cnc3ccccc3n2)cc1 (stereo unspecified) | – | -1.77% [at 2.29 µM]
COc1cccc(Nc2ncc3nc(-c4ccc(F)cc4)c(=O)n(C)c3n2)c1 | inactive | –
COCCn1c(=O)c(C)nc2cnc(N3CCN(C)CC3)nc21 | inactive | –
O=C1CCCC2=C1C(c1ccc(Cl)cc1)C1C(=O)c3ccccc3C1=N2 (stereo unspecified) | 14.1 µM (active) | –
Cc1ccc(C(=O)NCc2ccc(N3CCN(C(=O)OC(C)(C)C)CC3)cc2)cc1 | inactive | –
COc1ccc(-c2nc3cnc(OC)nc3n(Cc3cccc(OC)c3)c2=O)cc1 | 2.51 µM (active) | –
O=C(NCc1ccc(Cl)cc1)c1ccc(Cl)cc1[N+](=O)[O-] | 12.6 µM (active) | –
CC(C)=C[C@H]1[C@@H](C(=O)Oc2ccccc2C(C)C)C1(C)C | – | -13.1% [at 11.4 µM]
OC[C@H](S)CS | – | -9.69% [at 11.4 µM]

Compound | AC50 | activity, negative = inhibition
CC(=O)N[C@H](c1ccccc1)[C@@]1(C)C[C@@H]1[C@@H](C)C(=O)Nc1ccc2ccccc2c1 | 7.94 µM (active) | –
Cc1nc2c(OCc3ccccc3)cccn2c1CC#N | 15.8 µM (active) | –
C[C@@H](C(=O)Nc1ccc2ccccc2c1)[C@@H]1C[C@@]1(C)[C@@H](NS(=O)(=O)c1ccc(-c2ccccc2)cc1)c1ccccc1 | inactive | –
COC(=O)CSc1nnc(CNc2ccc(Cl)cc2)n1-c1ccccc1 | 12.6 µM (active) | –
N#Cc1ccc(C(c2nnnn2Cc2ccccc2)N2CCCC2)cc1 (stereo unspecified) | 7.94 µM (active) | –
Cc1ccc(C2=NN(S(C)(=O)=O)C(c3cccs3)C2)cc1 (stereo unspecified) | – | -2.01% [at 2.29 µM]
Cc1ccc(S(N)(=O)=O)cc1NC(=O)/C=C/c1cccs1 | inactive | –
C=C[C@H](N)CCC(=O)O | inactive | –
O=C(c1ccncc1)N1CCC2(CCCN(Cc3ccccc3)C2)CC1 | 10 µM (active) | –
COc1ccc(C(=O)Nc2nc3c(s2)Cc2cc(OC)ccc2-3)cc1 | 11.2 µM (active) | –
OC[C@@H]1NC[C@@H](O)[C@H]1O | inactive | –
Cc1ccc(-c2nnc(-c3ccccc3S(=O)(=O)Cc3ccc(Cl)cc3)o2)cc1 | 3.98 µM (active) | –
N/C(=N\O)c1cn([C@@H]2O[C@@H](CO)[C@H](O)[C@@H]2O)c2ncnc(NO)c12 | – | -7.27% [at 11.4 µM]
C/C(CCN1CCCc2nc(C)c(C)cc21)=N\O[C@@H](C)CN1CCCCc2nc(C)c(C)cc21 | 3.98 µM (active) | –
Cc1cccc(C(=O)NCN2CCN(c3ccccc3C#N)CC2)c1 | inactive | –
Cc1ccc(N=Nc2c(N)n(-c3ccccc3)[nH]c2=O)cc1 | 11.2 µM (active) | –
COc1cccc(-c2cncnc2NCCc2c[nH]c3ccc(OC)cc23)c1 | 0.501 µM (active) | –
COCCNC(=O)c1cc(-c2cccc(OC)c2)on1 | inactive | –
Clc1ccc(Cn2c(-c3cccnc3Cl)nc3ccccc32)c(Cl)c1 | – | -20.9% [at 2.29 µM]
Cc1ccc(C(=O)c2ccc(CC(=O)O)n2C)cc1 | inactive | –
CCN(CC)CCOc1ccc2nc(N(C)C)sc2c1 | inactive | –

Compound | AC50 | activity, negative = inhibition
Cc1ccc2c(C)nc(Nc3nc(CSc4nc5ccccc5[nH]4)cc(=O)[nH]3)nc2c1 | 2.82 µM (active) | –
CN(C)CN1C(=O)S/C(=C2/C(=O)N(CN(C)C)c3ccccc32)C1=O | – | 4.92% [at 11.4 µM]
COC(=O)C(NC(=O)c1ccc(F)cc1)(Nc1ncc(S(=O)(=O)c2ccc([N+](=O)[O-])cc2)s1)C(F)(F)F (stereo unspecified) | 5.01 µM (active) | –
COc1cccc(Cn2c(=O)c(-c3cc(F)cc(F)c3)nc3cnc(N4CCNCC4)nc32)c1 | 25.1 µM (active) | –
C[C@@H](c1ccccc1)N1C(=O)[C@H]2[C@@H]3[C@H](O)[C@H](O)CC(=O)[C@H]3CC[C@H]2C1=O | – | -24.3% [at 11.4 µM] and -16.6% [at 11.4 µM]
O=C(NCC(=O)N(c1ccccc1)C(C(=O)NC1CCCC1)c1cccnc1)c1cccs1 (stereo unspecified) | 2 µM (active) | –
COCC(C)n1c(C)cc(C(=O)CSc2nnc(Nc3ccccc3F)s2)c1C (stereo unspecified) | 1.58 µM (active) | –
CC(=O)O[C@]1(C)N=NC2(CCCCC2)O1 | – | -7.61% [at 11.4 µM]
Nc1nc(Br)c2ccccc2c1-c1ccc(F)cc1 | 14.1 µM (active) | –
CNC(=O)c1sc(SC)cc1-c1ccc(Cl)cc1 | inactive | –
CCNC(=O)c1ccc(-n2nc(C(F)(F)F)c3c2CCCC3)cc1 | inactive | –
COc1c(/C=N/Nc2nc(N3CCCCC3)nc(N3CCCCC3)n2)cccc1[N+](=O)[O-] | 3.98 µM (active) | –
CCOC(=O)c1c(NC(=O)CSc2nnc(C)s2)sc2c1CCCCC2 | – | -23.9% [at 2.29 µM]
COC(=O)C1=C(N)N(c2ccccc2C(F)(F)F)C2=C(C(=O)CCC2)C1c1ccc2c(c1)OCO2 (stereo unspecified) | 0.316 µM (active) | –
CCOC(=O)C1=C(CSc2nc3ccccc3s2)NC(=O)NC1c1cc(C)ccc1C (stereo unspecified) | 4.47 µM (active) | –
CCOC(=O)N/N=C(/C)c1ccc([N+](=O)[O-])o1 | – | -3.74% [at 2.29 µM]
CC(=O)NCCNc1nc(-c2cccc(NS(C)(=O)=O)c2)nc2ccccc12 | 15.8 µM (active) | –
CC(C)n1nnnc1SCC(=O)NCCc1ccccc1 | 14.1 µM (active) | –
CCn1nnnc1SCC(=O)NC1CCCC1 | inactive | –
O=C(c1ccncc1)N1CCC2(CC1)CN(c1ccccc1)C2 | inactive | –
CO/N=C(/CNC(=O)c1cccc(Cl)c1)c1ccc(Cl)cc1 | – | -6.99% [at 2.29 µM]

Compound | AC50 | activity, negative = inhibition
CCOc1ccc(-c2nnc3n2N=C(c2ccc(OC)cc2)CS3)cc1 | 15.8 µM (active) | –
CCOC(=O)c1sc(C)c(C(=O)NCC(C)(C)CN(C)C)c1N | inactive | –
CC[C@@H]1OC(=O)[C@H](C)[C@H](O[C@@H]2C[C@](C)(OC)[C@H](O)[C@H](C)O2)[C@H](C)[C@H](O[C@@H]2O[C@@H](C)C[C@@H](N(C)C)[C@@H]2O)[C@](C)(O)C[C@H](C)[C@@H]2N[C@H](COCCOC)O[C@H]([C@@H]2C)[C@]1(C)O | inactive | –
Cc1ccc(C)c(NC(=O)Cn2nnc(C(=O)Nc3c(C)cccc3C)c2N)c1 | 12.6 µM (active) | –
NCC[C@H]1CCC[C@H](CCN)N1 | inactive | –
C=CCn1c(SCC)nc2sc3c(c2c1=O)CCc1ccccc1-3 | – | -8.25% [at 2.29 µM]
CCn1c2ccccc2c2cc(NS(=O)(=O)c3ccccc3C)ccc21 | 1 µM (active) | –
CN(C)Cc1ccc(C(C)(C)C)cc1-c1cc(C(C)(C)C)ccc1CN(C)C | – | 0.94% [at 11.4 µM]
O=C(Nc1ccc(Nc2ccc3c(c2)C(=O)c2ccccc2C3=O)c2c1C(=O)c1ccccc1C2=O)c1ccccc1 | – | -7.98% [at 11.4 µM]
Nn1c(SCC(=O)N2CCOCC2)nnc1-c1ccccc1Cl | inactive | –
Cc1n[nH]c2ccccc2c1=O | – | -6.8% [at 11.4 µM]
Clc1cccc(CSc2nnc(-c3sccc3-n3cccc3)o2)c1 | 8.91 µM (active) | –
CCOC(=O)c1ccc(-c2ccc(/C=C(\C#N)C(=O)NCC3CCCO3)o2)cc1 (stereo unspecified) | 20 µM (active) | –
CC(NC(=O)CSc1nc(=O)cc(N)n1CCc1ccccc1)c1ccccc1 (stereo unspecified) | 0.178 µM (active) | –
Cc1noc(C)c1-c1ccc2ncnc(NCc3cccs3)c2c1 | 10 µM (active) | –
O=C1CC(c2ccccc2)Cc2nc(N3CCc4ccccc4C3)ncc21 (stereo unspecified) | – | 2.14% [at 2.29 µM]
CCCS(=O)(=O)N1CCCC(C(=O)NCCN2CCOCC2)C1 (stereo unspecified) | – | 0.644% [at 11.4 µM]
OC(COCc1ccccc1)Cn1cnc2ccccc21 (stereo unspecified) | 3.98 µM (active) | –
